Experimental data from PubChem BioAssay (EPA / NIEHS).
Results filed as inconclusive are left out. Active and inactive are the calls of the source. The calls were made as follows: active = hit-call score of the fitted dose curve at least 0.9, where 1 is the maximum; inconclusive = response in the unintended direction; inactive = score below 0.9.

Biological target: Estrogen-related receptor gamma (Homo sapiens) (UniProt P62508)
Assay: ATG_ERRg_TRANS: Attagene TRANS-FACTORIAL HepG2 Assay for human Estrogen-Related Receptor gamma (ERRg) (AID 2282977);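 also: hits increase reporter signal over DMSO so potencies reflect activators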
Conditions: HepG2 Attagene TRANS reporter, ERRg transactivation
Procedure, shortened: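 Exogenous NR-Gal4 chimera activity measured as reporter transcript induction after 24 h in transiently transfected HepG2 cells. RNA reverse-transcribed, PCR-amplified, 6-FAM-labelled and resolved by capillary electrophoresis; increase over DMSO baseline.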

Sequence of Estrogen-related receptor gamma (Homo sapiens) (P62508 whole entry, looked up): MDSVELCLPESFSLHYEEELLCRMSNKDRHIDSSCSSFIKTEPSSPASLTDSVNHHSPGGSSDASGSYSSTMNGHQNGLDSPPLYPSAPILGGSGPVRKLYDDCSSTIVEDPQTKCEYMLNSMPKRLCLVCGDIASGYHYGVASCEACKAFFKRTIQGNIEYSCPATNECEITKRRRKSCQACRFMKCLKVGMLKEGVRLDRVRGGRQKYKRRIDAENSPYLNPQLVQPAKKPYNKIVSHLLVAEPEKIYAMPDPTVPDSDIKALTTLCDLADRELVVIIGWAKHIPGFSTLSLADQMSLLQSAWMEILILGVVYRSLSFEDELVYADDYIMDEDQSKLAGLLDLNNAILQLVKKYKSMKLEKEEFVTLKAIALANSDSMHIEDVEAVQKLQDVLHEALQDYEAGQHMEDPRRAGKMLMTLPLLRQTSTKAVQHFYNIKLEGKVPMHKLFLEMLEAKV

SMILES | outcome
NNc1nc(-c2ccc([N+](=O)[O-])cc2)cs1 | inactive
CCCCc1ccc2ccccc2c1S(=O)(=O)O | inactive
Nc1cc(Cl)c(-c2cc(Cl)c(N)cc2Cl)cc1Cl | inactive
c1cnc2c(c1)ccc1cccnc12 | inactive
CC(C)C=O | inactive
CCC(=O)C=Cc1ccc(OC)cc1 | inactive
CCCCCCC(C)(C)C(=O)O | inactive
C=CCOCC(CO)(CO)CO | inactive
CCc1cccc(CC)c1NC(=O)C(=O)O | inactive
CC[N+](CC)(CC)Cc1ccccc1 | inactive
Oc1cccc2c(O)cccc12 | inactive
C=CC(=O)OCCC(F)(F)C(F)(F)C(F)(F)C(F)(F)C(F)(F)C(F)(F)F | inactive
O=C(Nc1ccc(Cl)c(Cl)c1)c1cc(Cl)cc(Cl)c1O | inactive
CCOC(=O)CN[C@@H](C(=O)N1CC[C@H]1C(=O)NCc1ccc(/C(N)=N/O)cc1)C1CCCCC1 | inactive
CCC(C)c1ccccc1O (stereo unspecified) | inactive

Biological target: Glucocorticoid receptor (Homo sapiens) (UniProt P04150)
Assay: ATG_GR_TRANS: Attagene TRANS-FACTORIAL HepG2 Assay for human Glucocorticoid Receptor (GR) (AID 2282978);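 also: activators score as hits since higher reporter transcript over DMSO is fitted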
Conditions: HepG2 Attagene TRANS GR reporter, mRNA transcription
Procedure, shortened: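 Readout is reporter transcript from a chimeric GR-Gal4 acting on GAL4-UAS in transfected human HepG2 liver cells after 24 h exposure, quantified by RT-PCR and capillary electrophoresis. Activation fitted upward against DMSO.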

Sequence of Glucocorticoid receptor (Homo sapiens) (P04150 whole entry, looked up): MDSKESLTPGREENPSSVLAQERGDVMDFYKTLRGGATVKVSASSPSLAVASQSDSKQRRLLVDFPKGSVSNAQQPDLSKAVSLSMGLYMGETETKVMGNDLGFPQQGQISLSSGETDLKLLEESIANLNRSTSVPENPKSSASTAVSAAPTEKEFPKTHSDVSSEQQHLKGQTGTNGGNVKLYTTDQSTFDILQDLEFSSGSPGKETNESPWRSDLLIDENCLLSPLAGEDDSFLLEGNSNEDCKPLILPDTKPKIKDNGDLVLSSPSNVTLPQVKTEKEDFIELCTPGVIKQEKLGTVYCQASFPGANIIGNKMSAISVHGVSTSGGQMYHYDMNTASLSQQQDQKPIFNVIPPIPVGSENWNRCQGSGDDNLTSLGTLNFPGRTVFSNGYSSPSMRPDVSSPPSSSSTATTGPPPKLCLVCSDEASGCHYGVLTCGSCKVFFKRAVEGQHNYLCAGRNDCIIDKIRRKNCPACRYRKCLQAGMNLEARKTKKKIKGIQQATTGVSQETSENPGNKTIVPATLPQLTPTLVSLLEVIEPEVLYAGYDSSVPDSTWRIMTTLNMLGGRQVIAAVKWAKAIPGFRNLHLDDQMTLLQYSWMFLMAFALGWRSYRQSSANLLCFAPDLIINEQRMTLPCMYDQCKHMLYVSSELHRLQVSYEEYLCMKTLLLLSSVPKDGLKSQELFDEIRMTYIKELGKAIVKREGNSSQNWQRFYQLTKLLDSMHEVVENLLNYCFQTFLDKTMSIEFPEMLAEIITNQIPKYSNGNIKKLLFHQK

SMILES | outcome
c1cnc2c(c1)ccc1cccnc12 | inactive
FC(F)(F)N1C(F)(F)C(F)(F)OC(F)(F)C1(F)F | inactive
CC1COCc2cc3c(cc21)C(C)(C)C(C)C3(C)C (stereo unspecified) | inactive
CC(C)C=O | inactive
CCOC=C(C(=O)OCC)C(=O)OCC | inactive
CCC(=O)C=Cc1ccc(OC)cc1 | inactive
COc1cc(OC)nc(NC(=O)NS(=O)(=O)Nc2ccccc2C(=O)N(C)C)n1 | inactive
CCCCCCCCC(C)=O | inactive
C=CCOCC(CO)(CO)CO | inactive
CC[N+](CC)(CC)Cc1ccccc1 | inactive
Oc1cccc2c(O)cccc12 | inactive
O=P(O)(O)CCC(F)(F)C(F)(F)C(F)(F)C(F)(F)C(F)(F)C(F)(F)C(F)(F)C(F)(F)F | inactive
COc1ccc(C#N)cc1 | inactive
OCC(F)(F)C(F)(F)C(F)(F)C(F)(F)C(F)(F)C(F)(F)C(F)(F)C(F)(F)C(F)(F)C(F)(F)C(F)(F)F | inactive
Clc1ccc(Nc2nnc(Cc3ccncc3)c3ccccc23)cc1 | inactive
C=CC(=O)OCCC(F)(F)C(F)(F)C(F)(F)C(F)(F)C(F)(F)C(F)(F)F | inactive
O=C(Nc1ccc(Cl)c(Cl)c1)c1cc(Cl)cc(Cl)c1O | inactive
Cc1cc(C(=C2C=CC(=Nc3ccc(S(=O)(=O)O)cc3)C=C2)c2ccc(Nc3ccc(S(=O)(=O)O)cc3)cc2)cc(S(=O)(=O)O)c1N | inactive

Biological target: Bile acid receptor (Homo sapiens) (UniProt Q96RI1)
Assay: ATG_FXR_TRANS: Attagene TRANS-FACTORIAL HepG2 Assay for Farnesoid X Receptor (FXR) (AID 2282979);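 also: hits raise reporter mRNA above DMSO so AC50 marks FXR activation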
Conditions: HepG2 Attagene TRANS FXR-GAL4 reporter transcription
Procedure, shortened: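 Read-out: fluorescent reporter transcripts quantified by capillary electrophoresis after RT-PCR of total RNA. Source cells were HepG2 transiently carrying chimeric NR-GAL4 plus GAL4-UAS reporter units, dosed 24 h. Activity fitted upward relative to DMSO baseline.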

Sequence of Bile acid receptor (Homo sapiens) (Q96RI1 whole entry, looked up): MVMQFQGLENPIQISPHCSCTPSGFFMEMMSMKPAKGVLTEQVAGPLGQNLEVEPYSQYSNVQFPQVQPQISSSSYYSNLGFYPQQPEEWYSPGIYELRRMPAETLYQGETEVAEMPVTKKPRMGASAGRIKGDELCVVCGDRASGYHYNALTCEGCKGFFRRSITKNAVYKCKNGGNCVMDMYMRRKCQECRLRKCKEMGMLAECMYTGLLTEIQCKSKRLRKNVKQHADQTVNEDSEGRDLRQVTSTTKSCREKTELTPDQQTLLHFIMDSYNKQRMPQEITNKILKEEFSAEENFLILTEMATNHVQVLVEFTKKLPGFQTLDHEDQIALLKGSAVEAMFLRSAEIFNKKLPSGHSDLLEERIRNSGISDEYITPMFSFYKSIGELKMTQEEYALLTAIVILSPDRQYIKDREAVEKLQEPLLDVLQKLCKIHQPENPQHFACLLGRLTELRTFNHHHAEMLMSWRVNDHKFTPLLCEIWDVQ

SMILES | outcome | AC50
CC(C)(C)c1ccc(CCC=O)cc1 | inactive | –
NNc1nc(-c2ccc([N+](=O)[O-])cc2)cs1 | inactive | –
CCCCc1ccc2ccccc2c1S(=O)(=O)O | inactive | –
Nc1cc(Cl)c(-c2cc(Cl)c(N)cc2Cl)cc1Cl | – | 11.1 µM (active)
FC(F)(F)N1C(F)(F)C(F)(F)OC(F)(F)C1(F)F | inactive | –
CC1COCc2cc3c(cc21)C(C)(C)C(C)C3(C)C (stereo unspecified) | inactive | –
CCC(=O)C=Cc1ccc(OC)cc1 | inactive | –
COCN(COC)c1nc(N(COC)COC)nc(N(COC)COC)n1 | inactive | –
COc1cc(OC)nc(NC(=O)NS(=O)(=O)Nc2ccccc2C(=O)N(C)C)n1 | inactive | –
CCCCCCCCC(C)=O | inactive | –
C=CCOCC(CO)(CO)CO | inactive | –
CCc1cccc(CC)c1NC(=O)C(=O)O | inactive | –
CC[N+](CC)(CC)Cc1ccccc1 | inactive | –
O=P(O)(O)CCC(F)(F)C(F)(F)C(F)(F)C(F)(F)C(F)(F)C(F)(F)C(F)(F)C(F)(F)F | inactive | –
CCCCCc1ccc(O)cc1 | inactive | –
OCC(F)(F)C(F)(F)C(F)(F)C(F)(F)C(F)(F)C(F)(F)C(F)(F)C(F)(F)C(F)(F)C(F)(F)C(F)(F)F | inactive | –
Clc1ccc(Nc2nnc(Cc3ccncc3)c3ccccc23)cc1 | inactive | –
C=CC(=O)OCCC(F)(F)C(F)(F)C(F)(F)C(F)(F)C(F)(F)C(F)(F)F | inactive | –
O=C(Nc1ccc(Cl)c(Cl)c1)c1cc(Cl)cc(Cl)c1O | – | 3.82 µM (active)
CCOC(=O)CN[C@@H](C(=O)N1CC[C@H]1C(=O)NCc1ccc(/C(N)=N/O)cc1)C1CCCCC1 | inactive | –
CC(=O)CC(C)C | inactive | –
C=COC(=O)C(C)(C)CCCCCC | inactive | –

Biological target: Oxysterols receptor LXR-alpha (Homo sapiens) (UniProt Q13133)
Assay: ATG_LXRa_TRANS: Attagene TRANS-FACTORIAL HepG2 Assay for human Liver X Receptor alpha (LXRa) (AID 2282980)
Conditions: HepG2 Attagene TRANS reporter, LXRa transactivation
Procedure, shortened: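 Read-out: reporter transcript levels by RT-PCR plus capillary electrophoresis, fluorescence intensity. Transiently transfected HepG2, exogenous NR-GAL4 chimera, GAL4-UAS reporters; 24 h compound exposure. Activity = increase over DMSO negative control.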

Sequence of Oxysterols receptor LXR-alpha (Homo sapiens) (Q13133 whole entry, looked up): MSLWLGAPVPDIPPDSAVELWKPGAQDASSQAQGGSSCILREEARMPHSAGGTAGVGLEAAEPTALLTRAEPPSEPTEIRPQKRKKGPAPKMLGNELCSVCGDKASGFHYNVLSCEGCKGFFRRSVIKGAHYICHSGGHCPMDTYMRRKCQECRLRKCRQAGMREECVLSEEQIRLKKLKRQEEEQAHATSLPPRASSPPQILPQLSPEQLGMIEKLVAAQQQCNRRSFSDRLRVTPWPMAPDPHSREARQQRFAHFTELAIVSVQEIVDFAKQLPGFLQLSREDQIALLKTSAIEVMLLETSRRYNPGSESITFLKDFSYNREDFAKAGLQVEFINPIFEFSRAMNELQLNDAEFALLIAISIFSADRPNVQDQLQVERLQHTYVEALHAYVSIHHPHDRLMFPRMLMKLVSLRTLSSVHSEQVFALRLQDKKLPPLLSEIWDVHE

SMILES | outcome
NNc1nc(-c2ccc([N+](=O)[O-])cc2)cs1 | inactive
NC(=NCCCCCCN=C(N)/N=C(\N)Nc1ccc(Cl)cc1)/N=C(\N)Nc1ccc(Cl)cc1 | inactive
c1cnc2c(c1)ccc1cccnc12 | inactive
CCC(C)c1nccnc1OC (stereo unspecified) | inactive
Cc1cc(=O)oc2cc(O)ccc12 | inactive
CC1COCc2cc3c(cc21)C(C)(C)C(C)C3(C)C (stereo unspecified) | inactive
Oc1cc2ccccc2cc1O | inactive
CC(C)C=O | inactive
CCOCCOCC | inactive
CCCCCCCCC(C)=O | inactive
C=CCOCC(CO)(CO)CO | inactive
CCc1cccc(CC)c1NC(=O)C(=O)O | inactive
CC[N+](CC)(CC)Cc1ccccc1 | inactive
Oc1cccc2c(O)cccc12 | inactive
O=P(O)(O)CCC(F)(F)C(F)(F)C(F)(F)C(F)(F)C(F)(F)C(F)(F)C(F)(F)C(F)(F)F | inactive
C=CC(=O)OCCC(F)(F)C(F)(F)C(F)(F)C(F)(F)C(F)(F)C(F)(F)F | inactive
O=C(Nc1ccc(Cl)c(Cl)c1)c1cc(Cl)cc(Cl)c1O | inactive
CC(=O)CC(C)C | inactive
C=COC(=O)C(C)(C)CCCCCC | inactive
Cc1cc(C(=C2C=CC(=Nc3ccc(S(=O)(=O)O)cc3)C=C2)c2ccc(Nc3ccc(S(=O)(=O)O)cc3)cc2)cc(S(=O)(=O)O)c1N | inactive
Cc1ccc(N=Nc2c(O)ccc3ccccc23)c(C)c1 | inactive
